From PubChem BioAssay AID425 (Sanford-Burnham Center for Chemical Genomics, 2006)
The campaign covered roughly 110,000 compounds. About 190 (0.17%) were called active. Only a selection was taken, and actives are over-represented in it overall. Potency and affinity values are given separately. Unmarked numbers belong to inactive results. Rule as the data show it: active = inhibition above about 50%; inactive = the rest.

Each compound was assayed against Dual specificity protein phosphatase 6 (Rattus norvegicus) (UniProt Q64346) (assay: inhibition of rat DUSP6 enzyme activity – biochemical, in vitro, primary screen (AID 425;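 also: plate controls were vehicle for no effect and reference inhibitor for full effect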)). Settings: recombinant MKP-3 phosphatase activity, fluorescence; at 20 µM; hits give high values.
Chain of Dual specificity protein phosphatase 6 (Rattus norvegicus) (Q64346 whole entry, looked up): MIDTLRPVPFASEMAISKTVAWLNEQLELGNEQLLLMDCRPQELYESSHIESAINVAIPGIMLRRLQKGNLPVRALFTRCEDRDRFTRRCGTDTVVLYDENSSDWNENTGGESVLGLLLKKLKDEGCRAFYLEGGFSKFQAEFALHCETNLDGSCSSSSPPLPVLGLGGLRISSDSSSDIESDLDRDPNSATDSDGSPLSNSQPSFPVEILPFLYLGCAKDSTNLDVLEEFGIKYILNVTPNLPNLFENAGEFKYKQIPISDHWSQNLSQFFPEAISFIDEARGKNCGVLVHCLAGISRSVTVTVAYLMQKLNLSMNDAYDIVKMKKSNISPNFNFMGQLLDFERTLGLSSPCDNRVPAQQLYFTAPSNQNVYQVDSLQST
Work on `CCOc1ccc(N2C(=O)NC(=O)/C(=C\c3ccc(C)o3)C2=O)cc1` yielded an inhibition of 3.6%.
`O=C(c1cc2c(s1)CCCC2)N1CCC2(CC1)OCCO2` was tested, and the inhibition was -11.3%.
`O=C1NC(=O)N(c2ccc(Cl)cc2)C(=O)/C1=C/c1ccc(Br)o1` was tested, and the inhibition was 41.4%.
With `CCOc1ccc(N2C(=O)/C(=C/c3ccc(C)o3)C(=O)NC2=S)cc1` the inhibition was 13.5%.
For `O=C1c2ccccc2C2(c3ccc(Cl)cc3)NCCN12` (stereo not drawn), the inhibition was -7.5%.
`O=C1NC(=O)N(c2ccccc2)C(=O)/C1=C/c1ccoc1` gave an inhibition of 4.9%.
In the case of `O=C1NC(=S)N(c2ccccc2)C(=O)/C1=C/c1ccco1`, the inhibition is reported as 102% (active).
For `O=C1NC(=S)N(c2ccccc2F)C(=O)C1=Cc1ccco1`, the inhibition was 99% (active).
`CC(C)N1CCN(Cc2cc(Br)ccc2O)CC1` showed an inhibition of -1.8%.
Compound `O=C1NC(=O)N(Cc2ccccc2)C(=O)/C1=C\C=C\c1ccco1` has an inhibition of 3.4%.
Work on `O=[N+]([O-])c1ccc(N2CCN(Cc3ccccc3)CC2)c(Cl)c1` yielded an inhibition of -2.4%.
`Clc1ccc(CCNCc2ccc3c(c2)OCO3)c(Cl)c1` gave an inhibition of 1.1%.
`O=C1NC(=S)N(c2ccc(Cl)cc2)C(=O)/C1=C/c1ccc(-c2ccccc2C(=O)O)o1` showed an inhibition of 6.3%.
For `CN(C)C(=O)Oc1ccc([N+](=O)[O-])cc1`, the inhibition was -1.2%.
`CN1CCN(c2ccc(NC(=O)C(C)(C)C)cc2)CC1` was tested, and the inhibition was -2.3%.
With `CCCc1[nH]nc2c1C1(C(=O)N(CC(N)=O)c3ccccc31)C(C(=O)OC)=C(N)O2` (stereo not drawn) the inhibition was -2.9%.
In the case of `O=[N+]([O-])c1ccc(N2CCNCC2)cc1NCCOc1ccccc1`, the inhibition is reported as 3.6%.
`CCN1C(=O)/C(=C/c2ccc(OC)c3ccccc23)C(=O)NC1=S` was tested, and the inhibition was 2.2%.
`CCN1C(=O)/C(=C/c2cccn2C)C(=O)NC1=S` was tested, and the inhibition was 108% (active).
`Cc1cc(OCc2ccc(F)cc2)c2c3c(c(=O)oc2c1)CCCC3` gave an inhibition of 2.6%.
`Cc1cccc(N2C(=O)NC(=O)C(=Cc3ccco3)C2=O)c1` showed an inhibition of 2.3%.
With `CN1C(=O)C(=Cc2cccn2-c2cccc([N+](=O)[O-])c2)C(=O)N(C)C1=O` the inhibition was 4.9%.
`O=C(Nc1cccc(OC(=O)N2CCOCC2)c1)N1CCOCC1` gave an inhibition of 0.2%.
`Cn1cc(/C=C2\C(=O)NC(=O)N(Cc3ccccc3)C2=O)c2ccccc21` showed an inhibition of 2.1%.
For `C=CCN1C(=O)/C(=C\c2cccn2-c2ccc([N+](=O)[O-])cc2)C(=O)NC1=S`, the inhibition was 37.5%.
`CN(C)C(=O)Oc1ccc(OC(=O)c2ccccc2)cc1` showed an inhibition of -6.4%.
In the case of `COc1ccc(CN2C(=O)NC(=O)/C(=C\c3ccoc3)C2=O)cc1`, the inhibition is reported as 5.2%.
For `COc1ccc(N2C(=O)/C(=C/c3ccc(I)o3)C(=O)NC2=S)cc1`, the inhibition was 108% (active).
With `Cn1cccc1/C=C1/C(=O)NC(=S)N(c2ccc(Cl)cc2)C1=O` the inhibition was 77.8% (active).
With `C=CCN1C(=O)/C(=C\c2ccc(C)o2)C(=O)NC1=S` the inhibition was 8.6%.
`O=c1c2ccccc2nc(-c2ccccc2F)n1-c1ccc(Cl)cc1` was tested, and the inhibition was 3.1%.
`O=C(c1ccc(N2N=N2)cc1)c1ccc(N2N=N2)cc1` showed an inhibition of -3.2%.
Compound `O=C1N(CN2CCOCC2)c2ccccc2C1(O)c1c[nH]c2ccccc12` (stereo not drawn) has an inhibition of 0.3%.
